The values below come from PubChem BioAssay (NCI).

The panel holds about 83,000 compounds, 20% with a hit somewhere; the sample as a whole holds those more often.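 48-hour exposure, single concentration, 96-well plates; percent growth endpoint where 0 means no net growth. Active: below 10.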 Values without a mark were called inactive. Active and inactive are the calls of the source.

The first test deals with SNB-19 CNS. In words: NCI-60 one-dose screen, 48 h (100 = growth as untreated, 0 = no growth, -100 = all killed). As to conditions: 10 µM unless noted.
Take `CC(C)(CO)N(CCO)CCO`: the growth is 103%. The same measure, in the same setting: to `CCOC(=O)c1c(C)nc2c(c1N)CC(=O)N2Cc1cc(OC)c(OC)c(OC)c1` belongs 66.1%; to `O=C(O)c1cn(C2CC2)c2cc(N3CCN(C(=O)N/N=C/c4ccccc4)CC3)c(F)cc2c1=O`, 94.7%. Same read-out and setting: with `O=C1NC(=O)c2c1c1c3ccccc3[nH]c1c1oc3cc(Br)ccc3c21` the figure was 72.8%.

In the next test the test system is U251 CNS. The description is as above. The following applies: 10 µM unless noted.
For the compound `COc1cc(C(=O)c2c(N)ncn2-c2ccccc2)cc(OC)c1OC`, the growth is 95%. Still for that read-out and setting: to `CCn1c2ccc(O)cc2c2c(C)c3c[n+](C(C)C)ccc3c(C)c21` belongs 13.5%. Still for that read-out and setting: to `Cc1cc2nc(-c3c(-c4ccc(F)cc4)nc4sccn34)[nH]c2cc1C` belongs 95.4%; to `Oc1c(I)cc(-c2nc3ccccc3s2)cc1CN(Cc1ccccn1)Cc1ccccn1`, 8.16% (active); to `CC(C)(CO)N(CCO)CCO`, 91.4%. Still for that read-out and setting: to `CC1(C)CC[C@]2(C(=O)N3CCOCC3)CC[C@]3(C)C(=CC[C@@H]4[C@@]5(C)C/C(=C/c6ccncc6)C(=O)C(C)(C)[C@@H]5CC[C@]43C)[C@@H]2C1` belongs 18.4%. Regarding `Cc1cccc(NC(=O)CSc2nc3ccc([N+](=O)[O-])cc3[nH]2)c1`, the growth was 74.5%. On the same count and under the same terms, to `COc1ccc(-c2oc(=O)ccc2-c2cc(OC)c(OC)c(OC)c2)cc1O` belongs 22.7%; to `O=C(O)c1cccc(N/C=C/C(=O)c2cc3cc(Br)ccc3oc2=O)c1`, 96.9%; to `CC[C@H](C)[C@H](NC(=O)[C@H](CCCNC(=N)N)NC(=O)[C@H](Cc1c[nH]c2ccccc12)NC(=O)[C@@H](NC(=O)[C@H](CCCCN)NC(=O)[C@H](CCCCN)NC(=O)[C@@H](NC(=O)[C@@H](NC(=O)[C@@H](NC(=O)[C@H](CCCCN)NC(=O)[C@H](Cc1ccccc1)NC(=O)[C@H](CCCCN)NC(=O)[C@H](CCCCN)NC(=O)[C@H](Cc1ccccc1)NC(=O)[C@@H](NC(=O)[C@@H](N)CCCCN)[C@@H](C)CC)[C@@H](C)O)[C@@H](C)CC)[C@@H](C)CC)C(C)C)C(=O)N[C@@H](Cc1ccccc1)C(=O)NCC(=O)N[C@@H](CCCNC(=N)N)C(=O)N[C@@H](Cc1ccccc1)C(N)=O`, -44.1% (active). Same read-out and setting: to `CCOC(=O)c1c(C)nc2c(c1N)CC(=O)N2Cc1cc(OC)c(OC)c(OC)c1` belongs 38.3%; to `Cc1c(Cl)cccc1C(=O)Nc1nc2c(s1)CN(C(=O)Nc1cccc(C(F)(F)F)c1)CC2`, 22.2%; to `COc1cc2nc(Nc3cccc(F)c3)nc(Nc3cc(C)[nH]n3)c2cc1OC`, -55.5% [20 µM] (active).

For `CCC(CC)(N(CC(=O)O)CC(=O)O)C(CC)(CC)N(CC(=O)O)CC(=O)O`, the growth is 102%. The same measure, in the same setting: with `O=C(O)c1cn(C2CC2)c2cc(N3CCN(C(=O)N/N=C/c4ccccc4)CC3)c(F)cc2c1=O` the figure was 101%.

As to `COc1ncc2cc1NS(=O)(=O)c1cccc(c1)C(=O)NCC1=CC=C(S1)c1ncnc3c1SC2=C3C`, the growth is -10.2% (active).

Consider `CCOC(=O)c1c(-c2ccc(Cl)cc2)c(C#N)c2c(C#N)c(N)nn2c1N`, for which the growth is 66.4%. With `O=C(/C=C/c1cccc(Cl)c1)c1cccc(OCCCCOc2cccc(C(=O)/C=C/c3cccc(Cl)c3)c2)c1`, the growth was 68.7%. On the same count and under the same terms, with `NC(CSC(c1ccccc1)(c1ccccc1)c1ccc2c(c1)OCO2)C(=O)O` (centres undefined) the figure was -7.2% (active). Same read-out and setting: to `O=C1NC(=O)c2c1c1c3ccccc3[nH]c1c1oc3ccc(F)cc3c21` belongs 83.4%; to `O=c1ccc2nc(C(F)(F)F)nn(-c3ccccc3)c-2c1`, 69.7%. Same read-out and setting: to `CCNc1nc(-c2ccc(F)cc2)c(C#N)c(=O)n1C` belongs 65.2%; to `Clc1nccc2c(-c3csc(-c4c[nH]c5ccccc45)n3)c[nH]c12`, 20.9%; to `C=C(C)[C@@H]1CC[C@]2(CO)CC[C@]3(C)[C@H](CC[C@@H]4[C@@]5(C)CCC(NCCc6ccc(O)cc6)C(C)(C)[C@@H]5CC[C@]43C)[C@@H]12` (some centres undefined), -94.2% (active). As for `CCCCCCCCCCCCCCCCOC(=O)c1c(C)[nH]c(/C=C2\N=C(c3ccc[nH]3)C=C2OC)c1C`, the growth is 41.7%. Turning to `COc1ccc(-c2ccc(-c3ccc(C(=N)N)cn3)s2)cc1`, the growth is 15.3%. Consider `COc1cc(-c2nc(SCCC(C)C)nc(N3CCOCC3)c2C#N)cc(OC)c1OC`, for which the growth is 5.83% (active). The same measure, in the same setting: to `Cc1cc2oc(=O)cc(CP(=O)(O)O)c2cc1O` belongs 98.5%.

Take `O=C1/C=C/[C@@H](O)[C@@H]2C[C@@H](O)C[C@H]2/C=C/CCC[C@H](CCOCc2ccccc2)O1`: the growth is 18.4%. The same measure, in the same setting: with `O[C@@H](c1cc(C(F)(F)F)nc2c(C(F)(F)F)cccc12)[C@H]1CCCCN1` the figure was 47.7%. On the same count and under the same terms, with `O=C1CCCc2nc3sc4c(=O)n(-c5ccccc5Cl)nnc4c3cc21` the figure was 88.5%. Consider `O=C(CCC(=O)c1nc2ncccc2[nH]1)NN1C(=O)CSC1c1ccc(Cl)cc1` (centres undefined), for which the growth was 95.2%.

As to `Cc1[nH]c(C(=O)Nc2cccc(OC3CCNCC3)c2)c(Cl)c1Cl`, the growth was 63.9%. The same measure, in the same setting: to `CCOC(=O)C(=Cc1cccc(C#N)c1)C(=O)OCC` belongs 76.1%; to `C=CCn1c(SCC(=O)Nc2ccc(C(=O)/C=C/c3ccc(OC)cc3)cc2)nnc1-c1ccccc1`, 98.1%. `COc1ccc(/C=C/C(=O)c2cc3c(N)c(C(=O)Nc4ccccc4C)sc3nc2C)cc1`: the growth was 9.39% (active). On the same count and under the same terms, with `O=C1NC(=O)c2c1c1c3ccccc3[nH]c1c1oc3cc(Br)ccc3c21` the figure was 65.5%; with `CS(=O)(=O)Cc1cnc(C2OCCO2)s1`, 96.5%. The same measure, in the same setting: with `COc1ccc(C2=Nc3c(N)ncnc3NC(c3cccc(Nc4ccnc5cc(C(F)(F)F)ccc45)c3)C2)cc1` (centres undefined) the figure was 54.5%. For the compound `NS(=O)(=O)c1ccc(N/C=C/C(=O)c2cc3ccccc3oc2=O)cc1`, the growth is 97.2%.
